In the supplement of paper PMC10849652:
Of roughly 8,800 targets only a part is listed; those with a hit were picked by preference. About 0.5% of all pairs of compound and target were hits. Values without a mark were called inactive.

How the values were obtained:
Assay in all cases: log2 fold change, soluble protein after heating vs DMSO (PISA); higher = thermal stabilisation; K562 lysate, 10 uM; active = over 0.2 and 3.5 SD of the protein, either way, in both replicates (recomputed)
ibrutinib = compound: C=CC(=O)N1CCC[C@@H](n2nc(-c3ccc(Oc4ccccc4)cc3)c3c(N)ncnc32)C1 [ibrutinib]
In short: (§1)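 Quantification was by TMTpro 16plex LC-MS/MS with equalised channel sums, applied to the supernatant after 21,000xg for 90 min. Samples were crude K562 extract at 1 mg/mL protein in PBS pH 7.4 with 1 mM MgCl2, treated with 10 μM compound for 30 min, heated for 3 min across 48°C-58°C, pooled and brought to 0.5% NP-40 at 4°C. Values are log-two fold changes in thermal stability relative to solvent controls, from duplicates.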

[1] = compound: CC(=O)c1cnc2ccc(-c3cc(Cl)c(O)c(Cl)c3)nc2c1N[C@H]1CC[C@H](CN(C)C)CC1
In short: as §1

ralimetinib = compound: CC(C)(C)Cn1c(N)nc2ccc(-c3[nH]c(C(C)(C)C)nc3-c3ccc(F)cc3)nc21 [ralimetinib]
In short: as §1

[2] = compound: CC(C)(O)CC(=O)NCCn1ccc2ncnc(Nc3ccc(Oc4cccc(C(F)(F)F)c4)c(Cl)c3)c21
In short: as §1

[3] = compound: CC(C)C1=C2N=C(C=C(N2N=C1)NCC3=CC=CC=C3)NCCCCCCN
In short: as §1

[4] = compound: CC1=C(C(CC(=O)N1)C2=CC=C(C=C2)C(F)(F)F)C(=O)NC3=C(C=C4C(=C3)C=NN4)F
In short: as §1

[5] = compound: CC1=C(C2=C(C=C1)C(=O)C3=CC=CC=C3N2CCCN)C
In short: as §1

[6] = compound: CC1=C(C=C(C=C1)NC(=O)C2=CC(=CC=C2)C(C)(C)C#N)NC3=CC4=C(C=C3)N=CN(C4=O)C
In short: as §1

[7] = compound: CC1=C(C=C(C=C1)NC(=O)C2=CC(=CC=C2)N(C)C)NC(=O)C3=CC=C(C=C3)O
In short: as §1

[8] = compound: CC1=CC=C(C=C1)SC2=C3C=C(SC3=CN=C2)C(=O)N
In short: as §1

vemurafenib = compound: CCCS(=O)(=O)Nc1ccc(F)c(C(=O)c2c[nH]c3ncc(-c4ccc(Cl)cc4)cc23)c1F [vemurafenib]
In short: as §1

[9] = compound: CCCS(=O)(=O)Nc1ccc(F)c(C(=O)c2c[nH]c3ncc(Cl)cc23)c1F
In short: as §1

barasertib = compound: CCN(CCCOc1ccc2c(Nc3cc(CC(=O)Nc4cccc(F)c4)[nH]n3)ncnc2c1)CCOP(=O)(O)O [barasertib]
In short: as §1

[10] = compound: CC[C@@H]1C(=O)N(C)c2cnc(Nc3ccc(C(=O)NC4CCN(C)CC4)cc3OC)nc2N1C1CCCC1
In short: as §1

volasertib = compound: CC[C@@H]1C(=O)N(C)c2cnc(Nc3ccc(C(=O)N[C@H]4CC[C@H](N5CCN(CC6CC6)CC5)CC4)cc3OC)nc2N1C(C)C [volasertib]
In short: as §1

[11] = compound: CCn1c(C(=O)N(C2CC2)C2CC2)cc2c3c(ncn3C)c(Nc3cc(C)n(C)n3)nc21
In short: as §1

[12] = compound: CCn1cc(-c2ccnc3[nH]c(-c4cccc(CN(C)C)c4)cc23)c(-c2ccc(NC(=O)N(C)C)cc2)n1
In short: as §1

[13] = compound: CN1CCC(CNc2ccc3ncc(-c4cccc(OC(F)(F)F)c4)n3n2)CC1
In short: as §1

saracatinib = compound: CN1CCN(CCOc2cc(OC3CCOCC3)c3c(Nc4c(Cl)ccc5c4OCO5)ncnc3c2)CC1 [saracatinib]
In short: as §1

sotrastaurin = compound: CN1CCN(c2nc(C3=C(c4c[nH]c5ccccc45)C(=O)NC3=O)c3ccccc3n2)CC1 [sotrastaurin]
In short: as §1

Chain of UniProt Q9Y223 (Q9Y223 whole entry, looked up): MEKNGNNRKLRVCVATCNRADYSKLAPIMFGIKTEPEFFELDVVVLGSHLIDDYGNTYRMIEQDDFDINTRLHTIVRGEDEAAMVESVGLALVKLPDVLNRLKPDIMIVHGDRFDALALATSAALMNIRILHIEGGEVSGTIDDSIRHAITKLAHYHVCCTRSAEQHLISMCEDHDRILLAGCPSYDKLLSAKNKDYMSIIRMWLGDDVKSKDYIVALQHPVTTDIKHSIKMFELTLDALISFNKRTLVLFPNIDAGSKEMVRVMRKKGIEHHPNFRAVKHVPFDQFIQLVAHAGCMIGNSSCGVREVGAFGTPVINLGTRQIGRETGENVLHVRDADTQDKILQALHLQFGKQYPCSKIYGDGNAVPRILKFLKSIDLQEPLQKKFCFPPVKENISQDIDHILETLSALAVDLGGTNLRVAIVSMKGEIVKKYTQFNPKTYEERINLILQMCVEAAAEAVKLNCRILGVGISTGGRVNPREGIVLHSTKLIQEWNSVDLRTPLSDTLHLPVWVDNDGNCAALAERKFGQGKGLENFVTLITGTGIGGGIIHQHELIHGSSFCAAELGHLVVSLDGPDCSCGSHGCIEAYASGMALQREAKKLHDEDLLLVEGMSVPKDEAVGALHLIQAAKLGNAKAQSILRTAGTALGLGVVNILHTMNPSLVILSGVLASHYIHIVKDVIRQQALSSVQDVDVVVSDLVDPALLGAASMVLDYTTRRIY
Chain of UniProt Q1KMD3 (Q1KMD3 whole entry, looked up): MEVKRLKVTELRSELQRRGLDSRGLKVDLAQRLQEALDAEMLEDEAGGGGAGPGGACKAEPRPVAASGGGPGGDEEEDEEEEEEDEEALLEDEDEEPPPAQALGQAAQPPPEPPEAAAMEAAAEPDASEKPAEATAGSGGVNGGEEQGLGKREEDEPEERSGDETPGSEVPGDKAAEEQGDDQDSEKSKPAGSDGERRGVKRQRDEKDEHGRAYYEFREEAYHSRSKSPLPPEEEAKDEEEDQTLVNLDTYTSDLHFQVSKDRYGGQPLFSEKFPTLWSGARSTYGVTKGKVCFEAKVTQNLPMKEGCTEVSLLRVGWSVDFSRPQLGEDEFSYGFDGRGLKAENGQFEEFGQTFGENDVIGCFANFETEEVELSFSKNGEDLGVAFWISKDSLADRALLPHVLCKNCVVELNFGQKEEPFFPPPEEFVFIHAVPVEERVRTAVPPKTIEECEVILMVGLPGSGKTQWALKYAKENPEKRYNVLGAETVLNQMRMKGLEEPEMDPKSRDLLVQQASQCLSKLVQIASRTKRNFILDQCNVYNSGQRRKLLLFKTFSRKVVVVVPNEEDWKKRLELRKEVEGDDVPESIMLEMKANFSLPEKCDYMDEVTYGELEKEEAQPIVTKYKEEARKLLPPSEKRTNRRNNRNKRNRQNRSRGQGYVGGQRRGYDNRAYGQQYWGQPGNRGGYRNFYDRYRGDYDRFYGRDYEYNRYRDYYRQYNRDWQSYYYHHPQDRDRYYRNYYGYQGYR
Chain of UniProt P17096 (P17096 whole entry, looked up): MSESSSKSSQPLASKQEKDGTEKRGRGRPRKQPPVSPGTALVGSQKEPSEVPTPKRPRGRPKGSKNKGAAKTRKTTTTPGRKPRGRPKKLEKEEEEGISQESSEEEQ
Chain of UniProt Q9BT25 (Q9BT25 whole entry, looked up): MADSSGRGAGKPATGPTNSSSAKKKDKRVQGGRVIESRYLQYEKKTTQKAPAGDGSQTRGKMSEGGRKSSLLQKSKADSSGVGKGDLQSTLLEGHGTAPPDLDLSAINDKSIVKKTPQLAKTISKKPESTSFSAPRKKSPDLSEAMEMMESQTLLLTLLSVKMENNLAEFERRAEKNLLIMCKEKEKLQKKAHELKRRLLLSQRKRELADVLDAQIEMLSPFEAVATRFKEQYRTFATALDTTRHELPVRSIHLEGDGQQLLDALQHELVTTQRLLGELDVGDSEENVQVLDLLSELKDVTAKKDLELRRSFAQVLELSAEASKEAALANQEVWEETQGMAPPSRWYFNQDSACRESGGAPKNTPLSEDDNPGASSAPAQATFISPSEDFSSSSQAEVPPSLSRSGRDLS
Chain of UniProt O15550 (O15550 whole entry, looked up): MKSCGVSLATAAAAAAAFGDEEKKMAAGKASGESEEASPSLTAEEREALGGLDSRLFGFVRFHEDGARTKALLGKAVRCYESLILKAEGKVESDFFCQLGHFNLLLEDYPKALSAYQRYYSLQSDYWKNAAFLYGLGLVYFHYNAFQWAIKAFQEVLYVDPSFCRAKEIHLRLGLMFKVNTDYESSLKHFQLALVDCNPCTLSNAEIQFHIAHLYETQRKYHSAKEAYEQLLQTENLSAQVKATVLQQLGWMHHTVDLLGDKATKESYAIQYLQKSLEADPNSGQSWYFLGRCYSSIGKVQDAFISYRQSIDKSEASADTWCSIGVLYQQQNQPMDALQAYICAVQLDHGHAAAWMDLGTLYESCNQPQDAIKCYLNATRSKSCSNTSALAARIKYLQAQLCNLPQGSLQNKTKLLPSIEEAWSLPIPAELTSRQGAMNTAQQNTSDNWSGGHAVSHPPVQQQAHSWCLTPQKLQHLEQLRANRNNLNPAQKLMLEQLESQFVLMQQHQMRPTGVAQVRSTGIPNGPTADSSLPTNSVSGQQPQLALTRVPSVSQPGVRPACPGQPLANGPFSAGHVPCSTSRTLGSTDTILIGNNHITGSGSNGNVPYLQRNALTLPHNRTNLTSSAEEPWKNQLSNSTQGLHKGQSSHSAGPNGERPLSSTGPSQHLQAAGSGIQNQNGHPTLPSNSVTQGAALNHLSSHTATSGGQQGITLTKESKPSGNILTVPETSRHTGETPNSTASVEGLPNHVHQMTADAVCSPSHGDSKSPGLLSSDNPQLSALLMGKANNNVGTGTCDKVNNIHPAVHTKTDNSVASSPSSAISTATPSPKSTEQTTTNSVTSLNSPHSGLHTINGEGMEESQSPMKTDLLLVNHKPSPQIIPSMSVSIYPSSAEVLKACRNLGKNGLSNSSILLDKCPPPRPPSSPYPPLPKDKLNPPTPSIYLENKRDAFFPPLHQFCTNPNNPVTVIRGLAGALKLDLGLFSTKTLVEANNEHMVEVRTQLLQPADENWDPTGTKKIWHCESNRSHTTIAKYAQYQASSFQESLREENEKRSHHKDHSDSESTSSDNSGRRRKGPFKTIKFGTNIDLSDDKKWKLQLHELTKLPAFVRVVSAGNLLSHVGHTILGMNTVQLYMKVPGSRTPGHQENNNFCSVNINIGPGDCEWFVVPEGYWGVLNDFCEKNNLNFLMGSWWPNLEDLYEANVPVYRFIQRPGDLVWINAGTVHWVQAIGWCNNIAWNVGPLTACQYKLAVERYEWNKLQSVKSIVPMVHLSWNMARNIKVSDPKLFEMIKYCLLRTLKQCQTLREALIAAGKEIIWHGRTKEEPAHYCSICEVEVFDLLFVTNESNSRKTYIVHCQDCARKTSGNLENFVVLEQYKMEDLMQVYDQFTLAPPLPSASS
Chain of UniProt Q9BXW7 (Q9BXW7 whole entry, looked up): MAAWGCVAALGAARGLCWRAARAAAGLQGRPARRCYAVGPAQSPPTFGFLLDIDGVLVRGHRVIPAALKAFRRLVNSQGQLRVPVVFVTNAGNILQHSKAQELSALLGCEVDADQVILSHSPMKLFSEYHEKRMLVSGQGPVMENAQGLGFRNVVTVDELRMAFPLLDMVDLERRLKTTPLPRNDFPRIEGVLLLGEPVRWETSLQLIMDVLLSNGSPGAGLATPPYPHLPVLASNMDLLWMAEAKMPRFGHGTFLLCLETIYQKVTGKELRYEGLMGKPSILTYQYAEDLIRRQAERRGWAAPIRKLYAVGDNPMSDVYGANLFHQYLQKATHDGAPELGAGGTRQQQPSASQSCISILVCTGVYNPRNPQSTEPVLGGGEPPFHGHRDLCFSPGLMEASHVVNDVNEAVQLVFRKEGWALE
Chain of UniProt Q9H1B7 (Q9H1B7 whole entry, looked up): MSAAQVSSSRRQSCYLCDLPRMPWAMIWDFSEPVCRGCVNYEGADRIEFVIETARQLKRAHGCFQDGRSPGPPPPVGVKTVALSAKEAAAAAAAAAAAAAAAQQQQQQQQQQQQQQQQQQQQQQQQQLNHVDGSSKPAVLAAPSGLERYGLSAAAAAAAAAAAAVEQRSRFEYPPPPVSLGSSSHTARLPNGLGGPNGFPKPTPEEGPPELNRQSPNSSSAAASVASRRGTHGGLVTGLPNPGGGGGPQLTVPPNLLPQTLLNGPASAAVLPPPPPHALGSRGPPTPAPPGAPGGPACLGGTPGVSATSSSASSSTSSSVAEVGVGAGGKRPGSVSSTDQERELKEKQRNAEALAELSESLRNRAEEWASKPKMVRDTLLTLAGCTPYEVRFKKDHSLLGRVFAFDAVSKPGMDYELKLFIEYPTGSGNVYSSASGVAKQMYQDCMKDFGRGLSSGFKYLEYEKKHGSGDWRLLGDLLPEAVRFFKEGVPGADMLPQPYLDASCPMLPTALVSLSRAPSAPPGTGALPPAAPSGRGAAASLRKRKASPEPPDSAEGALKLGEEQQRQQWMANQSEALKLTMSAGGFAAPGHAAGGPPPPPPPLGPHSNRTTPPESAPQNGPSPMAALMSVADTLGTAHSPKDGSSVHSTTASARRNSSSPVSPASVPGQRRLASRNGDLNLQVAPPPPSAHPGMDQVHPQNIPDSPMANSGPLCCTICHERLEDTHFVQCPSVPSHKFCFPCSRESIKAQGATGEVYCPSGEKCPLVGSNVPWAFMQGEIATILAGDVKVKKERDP
Chain of UniProt O60547 (O60547 whole entry, looked up): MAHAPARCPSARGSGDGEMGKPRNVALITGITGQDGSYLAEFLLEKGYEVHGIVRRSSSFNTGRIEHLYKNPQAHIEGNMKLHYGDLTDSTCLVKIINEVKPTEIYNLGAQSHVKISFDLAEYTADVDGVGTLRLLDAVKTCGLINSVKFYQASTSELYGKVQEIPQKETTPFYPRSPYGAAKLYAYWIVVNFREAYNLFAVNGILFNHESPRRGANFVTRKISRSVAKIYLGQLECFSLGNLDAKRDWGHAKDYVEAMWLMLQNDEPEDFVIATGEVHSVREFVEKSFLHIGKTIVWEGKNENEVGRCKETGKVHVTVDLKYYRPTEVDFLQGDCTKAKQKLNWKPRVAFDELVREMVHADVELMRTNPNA

Target	log2 fold change (ibrutinib)	log2 fold change [1]	log2 fold change (ralimetinib)	log2 fold change [2]	log2 fold change [3]	log2 fold change [4]	log2 fold change [5]	log2 fold change [6]	log2 fold change [7]	log2 fold change [8]	log2 fold change (vemurafenib)	log2 fold change [9]	log2 fold change (barasertib)	log2 fold change [10]	log2 fold change (volasertib)	log2 fold change [11]	log2 fold change [12]	log2 fold change [13]	log2 fold change (saracatinib)	log2 fold change (sotrastaurin)
HAUS6 (UniProt Q7Z4H7)	0.025	-0.054	0.027	-0.003	-0.015	0.029	0.01	-0.008	0.073	0.078	0.004	0.092	0.025	0.012	-0.068	0.015	-0.063	0.014	0.01	0.022
GNE isoform 2 (UniProt Q9Y223)	-0.036	0.009	0.033	-0.036	-0.007	-0.011	-0.036	-0.001	0.069	0.009	0.024	0.027	0.03	-0.107	-0.095	0.039	0.008	-0.053	-0.003	-0.029
HAUS8 (UniProt Q9BT25)	0.049	-0.01	0.054	0.011	-0.012	-0.044	-0.062	0.003	0.033	0.036	-0.042	0.04	-0.05	-0.049	0.037	-0.005	-0.048	0.029	0.031	-0.001
IGF2BP2 (UniProt Q9Y6M1)	0.035	0.007	0.056	0.035	0.007	-0.008	-0.036	-0.075	0.006	0.056	0.05	0.026	-0.005	-0.1	-0.049	0.02	-0.066	0.036	0.014	0.026
GMDS (UniProt O60547)	0.042	-0.018	0.025	0.01	-0.023	0.031	0.022	0.027	0.008	0.015	0.057	0.012	0.027	-0.088	-0.034	-0.023	0.019	0.042	-0.033	0.019
HAUS3 (UniProt Q68CZ6)	-0.025	-0.021	0.009	-0.019	0.001	0.022	0.026	0.014	0.025	0.025	0.012	0.024	0.006	-0.029	-0.048	0.002	-0.035	-0.065	-0.016	0.01
HNRNPH2 (UniProt P55795)	0.017	0	-0.03	-0.023	-0.01	0.056	0.024	0.081	0.053	0.029	-0.004	0.025	-0.003	0.05	-0.056	0.008	-0.01	-0.056	-0.025	-0.074
IRF2BPL (UniProt Q9H1B7)	0.052	0.004	0.039	0.026	-0.026	0.02	-0.018	0.045	0.029	-0.038	-0.039	0.026	0.024	0.04	0.001	0.022	-0.195	0.111	0.025	-0.005
HDAC6 (UniProt Q9UBN7)	-0.051	0.003	-0.024	-0.041	-0.014	-0.036	-0.002	0.008	-0.01	0.01	-0.02	0.01	-0.017	-0.035	-0.047	-0.023	0.073	-0.011	-0.011	0.008
GOLGA6B (UniProt A6NDN3)	-0.034	0.003	-0.047	-0.187	-0.057	-0.127	-0.114	0.045	0.066	0	0.015	-0.003	0.2	0.149	-0.006	0.078	-0.086	0.102	0.101	-0.004
HSPA8 (UniProt E9PK54)	0.065	-0.086	-0.013	-0.132	0.004	-0.019	0.008	-0.076	-0.019	0.014	-0.047	0.014	-0.113	-0.071	-0.056	0.08	-0.144	0.052	0.108	0.028
HDHD5 (UniProt Q9BXW7)	-0.027	0.018	0	0.073	-0.042	0.011	-0.023	-0.007	0.024	-0.001	-0.033	0.043	-0.137	-0.076	-0.02	0.01	0	0.011	-0.06	0.05
HMGA1 (UniProt P17096)	0.004	-0.022	-0.024	-0.043	0.002	-0.03	0.075	-0.008	-0.023	-0.017	0.023	-0.011	-0.05	0.051	0.02	-0.04	-0.323 (active)	0.131	-0.001	0.012
HNRNPUL2 (UniProt Q1KMD3)	-0.019	-0.674 (active)	-0.018	-0.02	0.021	-0.022	-0.03	0.011	0.032	0	0.024	0.017	0.038	0.005	-0.009	-0.012	-0.029	0.008	0.029	0.04
GRK2 (UniProt P25098)	0.002	0.011	0.006	0.036	0	0.151	0.014	-0.048	0.007	-0.031	-0.019	0.016	-0.006	-0.08	-0.05	0.003	-0.054	-0.016	-0.009	0.01
KDM6A (UniProt O15550)	-0.007	0.012	0.003	-0.028	0.025	-0.007	-0.065	0.009	-0.004	0.022	-0.045	0.006	0.017	0.035	-0.036	-0.017	0.089	0.067	0.029	-0.01
